Screen size: about 2,400 compounds; about 1,500 (62%) were called active. Cut-off read from the data, not from the text of the source: active = inhibition above about 22%; inactive = the rest. The set was probably picked from earlier hits. The sample as a whole holds a higher share of actives than the screen did.
These molecules were tested against Melanin-concentrating hormone receptor 1 (Homo sapiens) (UniProt Q99705) (assay: MCHR1 antagonists in cells, counter-screen for GPR7 antagonist project, cell-based, fluorescence, human (AID 2148;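 note: 0% = vehicle with agonist and 100% = vehicle without agonist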)). Settings: MCHR1-expressing cells, fluorescence antagonist assay; at 4.4 µM; hits give high values.
For `COc1ccc(Br)cc1CNCCc1cccc(Cl)c1`, the inhibition was 44.1% (active).
In the case of `CCOC(=O)C1(Cc2ccc(Cl)cc2)CCN(C(C)CCn2cccn2)CC1` (stereo not drawn), the inhibition is reported as 26% (active).
`CCOc1ccc(-c2cc(C)[n+](CCN(CC)CC)c(-c3ccc(OCC)cc3)c2)cc1` was tested, and the inhibition was 46.5% (active).
